Compound activity as filed in PubChem.
ATXN viability – viability counter-screen for ATXN expression inhibitors; AID 651635; S2 cells (HEK-293 line with an ATXN2-luciferase reporter) viability, CellTiter-Fluor protease fluorescence, 24 h; actives 0.49% (n = 400,000); Potency, µM (series often up to 56.7 µM), hits mostly cytotoxic; also: nearly all actives have a fitted effect of over 40% in size
ATXN2 expr inh – inhibitors of ATXN2 expression; Potency, µM (highest dose often 57 µM), without a hit: top-dose activity change, negative = inhibition, usual class: inhibitors; HEK-293 ATXN2-luciferase reporter, luminescence, 24 h; actives 0.72% (n = 360,000); also: % is scaled to controls: 0 for no effect and ±100 for the full control effect; nearly all actives have a fitted effect of over 55% in size
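ATXN2-luciferase reporter cells (luciferase flanked by upstream and downstream ATXN2 gene portions) were treated 24 h at 37 °C with compounds at up to 57 uM. SteadyGlo luminescence gave expression; GF-AFC fluorescence gave viability.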
DT40 TDP1 CPT – DT40-hTDP1 cell growth loss with CPT; AID 686979; actives 12% (n = 420,000); chicken DT40 Tdp1-/-;hTDP1 cells + 20 nM CPT, ATP luminescence, 48 h; Potency, µM (series often up to 46.2 µM), for inactives: at the highest dose activity change, negative = growth inhibition, most hits filed as inhibitors; also: % is scaled to controls: 0 for no effect and ±100 for the full control effect; nearly all actives have a fitted effect of over 55% in size
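Cell growth measured by CellTiter-Glo luminescence after a minimum 48 h, 37 C compound exposure with 20 nM CPT in Tdp1-knockout DT40 cells stably expressing hTDP1, seeded 400/well; qHTS titration format.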
TGFb SMAD3 inh – inhibitors of TGF-b signaling; HepG2 CAGA-GFP TGF-b/SMAD3 reporter, GFP fluorescence, 18 h; TGF-beta stimulated, 500 pg/mL final; Potency, µM (series often up to 46.1 µM), without a hit: at the highest dose activity, negative = inhibition, most hits filed as inhibitors; actives 1.2% (n = 410,000); AID 588855; also: % is scaled to controls: 0 for no effect and ±100 for the full control effect; nearly all actives have a fitted effect of over 65% in size
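TGF-beta reporter screen: HEPG2 CAGA-GFP, 1% FBS, 500 pg/mL TGF-beta final, 18 h; per-cell GFP summed per well; curves fitted and categorized by class.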
HepG2 viability – kills HepG2 cells in TGF-b inhibitor counter-screen; HepG2 CAGA-GFP viability, ATP luminescence, 18 h; Potency, µM (highest dose often 46.1 µM), inactives show top-dose activity change, negative = cytotoxicity, hits mostly cytotoxic; actives 0.76% (n = 410,000); AID 588856
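HepG2 CAGA-GFP cells (1000/well, DMEM with 1% FBS) received compound, then TGF-beta at 500 pg/mL final, and were incubated 18 hours at 37 degrees C. Viability was read by CellTiter-Glo luminescence. Media-only wells were set as complete cell-killing and DMSO as no toxicity.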
DT40 TDP1 no CPT – qHTS for Inhibitors of human tyrosyl-DNA phosphodiesterase 1 (TDP1): qHTS in cells in absence of CPT. DT40 Tdp1-/- hTDP1 cells, no CPT, ATP luminescence, 48 h. Potency, µM (highest dose often 46.2 µM), for the others: at the highest dose activity change, negative = growth inhibition, actives largely listed as inhibitors. actives 15% (n = 420,000); also: % is scaled to controls: 0 for no effect and ±100 for the full control effect; nearly all actives have a fitted effect of over 55% in size
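Stably hTDP1-transfected Tdp1-null chicken DT40 cells were treated with library compounds minus camptothecin and grown for at least 48 hr at 37 °C, after which cellular ATP was quantified by luminescence.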
Active calls of the source: *; i = inactive; ? = inconclusive; . = not tested or not shown; [ ] = another dose, or the depositor's remark. Only some compounds are listed: those with a hit (about 17% of all), similar ones and a draw of the others. Calls follow the shape of the dose curve; as a rule, active = well fitted curve in the direction sought with a large enough effect; inconclusive = small, poorly fitted or top-dose-only effect, or another doubt; inactive = no such curve, though single readings can be large; an effect the other way counts as inactive or inconclusive. Potency is read from the fitted curve at half-maximal effect.

SMILES	ATXN viability	ATXN2 expr inh	DT40 TDP1 CPT	TGFb SMAD3 inh	HepG2 viability	DT40 TDP1 no CPT
Cn1cc(-c2coc3c(C(=O)NCc4cccs4)cccc23)cn1	i	-1.7%	?	-8.9%	-23.6%	?
CC(C)C[C@H]1CNC(=S)N1C[C@H]1CCCN1C[C@H](Cc1ccccc1)N1C[C@H](CC(C)C)N(CCc2ccccc2)C1=S	?	?	13µM*	?	-9.0%	16.4µM*
CC(C)c1ccc(Nc2c(-c3ccccn3)nc3ccccn23)cc1	?	?	9.2µM*	?	10µM*	2.06µM*
O=C(CN1C(=O)COc2ccc(S(=O)(=O)N3CCCCCC3)cc21)Nc1cccc(Cl)c1	.	.	?	?	-27.5%	20.6µM*
CCOC(=O)C1CCCN(C(=O)C2(c3ccc(Cl)cc3)CCCC2)CC1 (centres undefined)	i	-21.4%	?	9.3%	14.6%	?
COCCNC(=S)N/N=C(\C)c1ccccc1F	i	9.5%	?	2.3%	0.0%	?
COc1ccc(NC(=O)CCc2c(C)nc3nc(CNC(=O)c4cccc(F)c4)nn3c2C)cc1OC	i	-8.1%	-0.1%	-11.5%	-9.7%	8.7%
COc1ccc(Cn2c(C(=O)O)c(CNC3CCCC3)c3ccc(OC)cc32)cc1	?	-2.6%	?	-5.1%	-12.9%	-29.1%
O=C1/C(=C/c2ccccc2F)SC(=S)N1CCC(=O)N1CCCCC1CCO (centres undefined)	?	-16.4%	?	?	-18.8%	14.6µM*
CCCN(CC1CC1)C(=S)NC(=O)c1ccc(S(=O)(=O)N2CCOCC2)cc1	?	4.3%	?	15.8%	1.1%	?
C[C@@H]1CN([C@H](C)CO)C(=O)c2cc(NC(=O)Nc3ccc(C(F)(F)F)cc3)ccc2O[C@H]1CN(C)S(=O)(=O)c1ccc(Cl)cc1	?	-24.3%	5.17µM*	?	2.0%	5.8µM*
O=C1c2ccccc2C(=O)N1CCn1c(=O)oc2ccccc21	i	11.6%	-22.3%	2.2%	-2.4%	-5.3%
CCN1CCN(c2nc(-c3ccccn3)nc3ccccc23)CC1	i	?	?	-15.8%	2.7%	20.6µM*
COc1ccc(C(=O)OCC(=O)N2CCN(S(=O)(=O)c3ccc(C)cc3)CC2)cc1[N+](=O)[O-]	i	-1.0%	-7.6%	9.1%	1.4%	?
COc1ccc(-c2csc(NC(=O)C3CC(=O)N(Cc4ccco4)C3)n2)cc1 (centres undefined)	i	-27.6%	?	-10.8%	-13.9%	20.6µM*
COc1ccc(CNC(=O)CNS(=O)(=O)c2cccs2)cc1	.	-7.6%	3.3%	1.3%	4.9%	10.2%
C=CCNC(=O)c1c(N)n(-c2cccc(S(N)(=O)=O)c2)c2nc3ccccc3nc12	.	-21.8%	14.6µM*	?	-8.5%	11.6µM*
COC(=O)c1ccc(N2CCN(C)CC2)c(NC(=O)COc2ccc(OC)cc2)c1	i	-5.0%	20.6µM*	-9.6%	-5.6%	-25.2%
CC(=O)SCC(=O)N=c1sc2cc(F)ccc2n1C	i	-25.1%	?	5.8%	-12.4%	20.6µM*
CC1=C(C(=O)N(C(C)C)C(C)C)CC(CC(=O)NCc2cccc3ccccc23)C(=O)N1Cc1ccccc1 (centres undefined)	i	-21.8%	?	?	-38.5%	14.6µM*
Cc1ccn2c(=O)cc(COc3cccc(NC(=O)Nc4cccc(Cl)c4C)c3)nc2c1	.	.	?	0.6%	0.9%	23.1µM*
COc1ccc(-c2cc(C(=O)N/N=C(\C)c3cccnc3)c3ccccc3n2)c(OC)c1	?	6.1%	10.3µM*	-26.9%	-16.5%	13µM*
CCSc1ccc2cc(OC)ccc2[n+]1CC	i	-20.7%	5.8µM*	4.9%	-7.0%	7.31µM*
C/C(=N\NC(=O)c1cc(-c2ccco2)nc2ccccc12)c1cccnc1	i	-12.8%	?	11.2%	-4.0%	?
CCCCCCCCCCCCC/C=C/[C@@H](O)[C@H](CO)N(C)C	.	.	-1.6%[4.12 µM]	.	.	1.5%[4.12 µM]
SMILES	ATXN viability	ATXN2 expr inh	DT40 TDP1 CPT	TGFb SMAD3 inh	HepG2 viability	DT40 TDP1 no CPT
CCCNc1ncnc2nc[nH]c12	i	-0.1%	?	-23.6%	-32.7%	-15.3%
CN(c1ccccc1)S(=O)(=O)c1ccc(Cl)c(C(=O)Nc2ccc(N3CCOCC3)cc2)c1	i	1.1%	3.26µM*	-18.9%	-7.4%	1.64µM*
O=[N+]([O-])c1cc(-c2nnc(-c3ccccc3)o2)ccc1Oc1ccc(Cl)cc1	i	27.6%	-21.4%	?	-3.7%	-28.4%
Cc1ccc(NC(=O)CN2C(=O)COc3ccc(S(=O)(=O)N4CCCCCC4)cc32)cc1C	.	.	?	?	-42.7%	14.6µM*
Cc1ccccc1-c1noc(CNC(=O)c2ccco2)n1	i	3.0%	39.5%	-27.6%	-16.3%	5.9%
CC1CC(Nc2ccccc2)c2ccccc2N1C(=O)c1cccnc1 (centres undefined)	i	?	9.2µM*	-35.4%	-32.7%	4.61µM*
CCOc1ccc(OCC)c(NC(=O)c2nnn(CC(=O)Nc3cc(Cl)ccc3OC)c2N)c1	10µM*	?	-14.5%	?	-6.1%	-18.8%
C/C(CC(=O)Nc1ccc(Cl)c(Cl)c1)=N\NC(N)=S	i	-14.7%	?	-29.1%	-28.5%	?
CCn1cc2c(n1)-c1c(oc(C(=O)Nc3cccc(C)c3C)c1C)CC2	.	.	?	-0.7%	-25.8%	14.6µM*
CCOc1ccc2nc(N/C(N)=N/C(=S)Nc3cccc(C)c3)nc(C)c2c1	i	-11.6%	18.4µM*	12.5%	-12.7%	20.6µM*
CCOc1ccc(S(=O)(=O)N2CCN(c3ccccc3)CC2)c2cccnc12	?	-16.4%	-0.3%	?	-17.5%	-0.9%
O=C(CNc1cccc2ccccc12)N/N=C/c1ccc[nH]1	i	-22.1%	8.9%	1.9%	2.6%	-12.2%
CCc1nc2c(OCC(=O)c3ccc(F)cc3)cccn2c1N(C)C(=O)c1cccs1	i	4.2%	?	8.5%	4.7%	?
Cc1cc(C)c(S(=O)(=O)N2CCCC(C(=O)NC3CCCC3)C2)c(C)c1 (centres undefined)	i	24.8%	?	-5.8%	-26.5%	20.6µM*
COCCn1c(SCC(=O)Nc2ccc3c(c2)OCCO3)nc2c(c1=O)SC(C)C2 (centres undefined)	i	19.3%	14.6µM*	1.6%	-10.9%	?
